Assay in all cases: NCI-60 one-dose screen, 48 h (100 = growth as untreated, 0 = no growth, -100 = all killed)
Holding throughout (settings): 10 µM unless noted

Assay [1] concerns HCT-15 colon.
Assay [2] has as its system HT29 colon.
For assay [3], the system named is SNB-75 CNS.
Assay [4] relates to SNB-19 CNS.
In assay [5] the test system is U251 CNS.
Assay [6] concerns PC-3 prostate.
The test system of assay [7] is UACC-62 melanoma.
Assay [8] concerns LOX IMVI melanoma.
In assay [9] the test system is SK-MEL-28 melanoma.
Assay [10] relates to SK-MEL-5 melanoma.

This is part of a sample that, as a whole, favours compounds with a hit. Of some 83,000 tested, about 20% had one in any assay.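 Plates (96-well) were seeded with cells, treated with compound at one concentration, and incubated for 48 hours before percent growth was determined.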 Unmarked numbers belong to inactive results. Active and inactive are the calls of the source. The calls were made as follows: active = growth percent below 10; inactive = the rest.

With `N#Cc1c(NC(=O)c2ccc([N+](=O)[O-])o2)[n+]([O-])c2cc(F)c(F)cc2[n+]1[O-]`, the growth was 95.1% in assay [1]; 102% in assay [2]; 114% in [3]; 121% in [4]; 102% in [5]; 98.8% in assay [6]. Further, the growth in assay [7] is 100%; in [8] it was 84.7%; in [9], 99.7%.

`Nc1c(C(=O)Nc2cccc(Cl)c2Cl)sc2nc3c(cc12)C(=O)CCC3`: the growth in assay [1] was 75.5%; in assay [2], 85.5%; in assay [3] it was 54.7%; in assay [4], 70.2%; in assay [5], 120%; in assay [6] it was 93.7%. The results for the growth in [7], in assay [8] and in assay [9] were 64.6%, 95.5% and 65%, respectively.

Turning to `Cc1cc2c(C(C)C)c(O)c(O)c(C=NCCCCCCC(=O)O)c2c(O)c1-c1c(C)cc2c(C(C)C)c(O)c(O)c(C=NCCCCCCC(=O)O)c2c1O`, the growth in assay [1] was 16.1%; in assay [2] it was 19%; in assay [3] it was 50.1%; in assay [4] it was 21.8%; in assay [5], 14.3%; in assay [6] it was 18.4%. For the same molecule, the figures for the growth in assay [7], in assay [8] and in assay [9] were 28.7%, 4.47% (active) and 40.2%, respectively.

Turning to `Cc1sc(N=Nc2ccc(N(C)C)cc2)[n+]([O-])c1C`, the growth in assay [1] is 100%; in assay [2], 103%; in [3], 82.5%; in [4], 99.5%; in assay [5], 99%; in assay [6], 95.2%. Besides, the growth is 99.2% in [7], 102% in assay [8] and 102% in assay [9].

Consider `Nc1nc(-c2cc3ccccc3o2)cc(=O)c(=O)[nH]1`, for which the growth in [1] is 103%; in assay [2], 99.7%; in [3], 102%; in assay [4] it was 86.6%; in assay [5] it was 91.9%; in assay [6] it was 97.7%. In addition, the growth in [7] was 94.6%; in assay [8], 98.6%; in assay [9], 112%.

For `O=C(/C=C/CN1CCOCC1)Nc1cc2c(Nc3ccc(F)c(Cl)c3F)ncnc2cc1OCCOC(F)F`, the growth in assay [1] is 38.1%; in assay [2], 43.3%; in assay [3], 21.5%; in [4], 70%; in [5] it was 81.2%; in [6] it was 46.1%. Besides, the results for the growth in assay [7], in [8] and in assay [9] were 65.7%, 15.3% and 77.5%, respectively.

As to `N#CC1=C(N)OC2=C(C(=O)CCC2)C1c1ccco1` (stereo unspecified), the growth was 104% in [1]; 109% in [2]; 95.7% in [3]; 98.3% in assay [4]; 99.3% in [5]; 102% in assay [6]. Also, the growth is 112% in assay [7], 96.4% in assay [8] and 111% in [9].

Regarding `NC(=O)NC(=O)/C=C/C(=O)OCCCl`, the growth in [1] was 77.5%; in assay [2], 90%; in [3] it was 80.3%; in [4], 101%; in assay [5], 101%; in assay [6] it was 92.1%. In addition, the figures for the growth in assay [7], in assay [8] and in [9] were 104%, 98.6% and 100%, respectively.

As to `OC1CC2c3ccccc3C1c1ccccc12` (stereo unspecified), the growth was 106% in [1]; 110% in assay [2]; 90.5% in [3]; 117% in assay [4]; 95.8% in assay [5]; 100% in [6]. The results for the growth in [7], in assay [8] and in assay [9] were 103%, 97.3% and 112%, respectively.

`O=C(CC(O)c1ccncc1)c1ccccc1` (stereo unspecified): the growth is 36.4% in assay [1]; 32.7% in [2]; -5.32% (active) in assay [3]; 68.2% in [4]; 73.4% in [5]; -17.2% (active) in [6]. Moreover, the growth in [7] was 89.3%; in [8] it was -38% (active); in assay [9] it was 105%.

In the case of `O=[N+]([O-])c1c(S(=O)(=O)O)cc2cc(S(=O)(=O)O)ccc2c1[N+](=O)[O-]`, the growth in [1] is 101%; in assay [2], 103%; in [3] it was 98.1%; in assay [4], 108%; in [5], 100%; in assay [6] it was 100%. The growth in assay [7] was 97%; in assay [8] it was 94.3%; in assay [9], 103%.

With `O=C(CNc1c(Cl)cccc1Cl)Nc1ccc(-c2nc3ccccc3s2)cc1`, the growth in assay [1] was 2.42% (active); in [2], 69.8%; in [3] it was 59.2%; in assay [4] it was 73.9%; in assay [5], 27.7%; in assay [6], 85.9%. The results for the growth in assay [7], in assay [8] and in [9] were 35.1%, -49.3% (active) and 104%, respectively.

For the molecule `O=C(Nc1ccc(Br)c(Cl)c1)c1cc(F)ccc1O`, the growth in assay [1] is 7.56% (active); in [2], 0.733% (active); in [3], 8.82% (active); in assay [4], 19.4%; in assay [5], 12.3%; in [6], 5.07% (active). Besides, the growth in assay [7] was -3.96% (active); in [8], -61.4% (active); in assay [9], -7.64% (active).

Take `CCCCCCOc1ccc(C2(Cl)c3ccccc3N(C)c3ccccc32)cc1`: the growth in [1] was 44.7%; in assay [2], 35.1%; in assay [3], 63.3%; in [5] it was -8.78% (active); in [6], 21.8%; in [10], 33.2%. Besides, the growth in assay [7] was 38.1%; in assay [8] it was -33.8% (active); in assay [9], 24.5%.

Turning to `Cc1nn(-c2ccc(Cl)cc2)c(=O)n1CCOc1ccccc1Cl`, the growth in assay [1] is 110%; in assay [2], 95.9%; in assay [3] it was 70.6%; in [4], 115%; in assay [5], 101%; in assay [6] it was 88.5%. The growth was 101% in [7] and 96.6% in [9].

With `COc1ccc(C2=CC(c3ccc(Oc4ccnc5cc(Cl)ccc45)c(OC)c3)c3c(nc(OC)[nH]c3=O)N2)cc1` (stereo unspecified), the growth in assay [1] is 44.5%; in assay [2] it was 50.5%; in assay [3], 73.1%; in assay [4], 75.1%; in assay [5], 67.7%; in assay [6] it was 54.9%. For the same molecule, the growth in assay [7] is 51.9%; in [8] it was 52.7%; in assay [9], 91.1%.

As to `Cc1cc2c(C(C)C)c(O)c(O)c(C=NCCCCC(=O)O)c2c(O)c1-c1c(C)cc2c(C(C)C)c(O)c(O)c(C=NCCCCC(=O)O)c2c1O`, the growth in assay [1] was 34.7%; in [2], 46.6%; in assay [3] it was 62.1%; in assay [5], 24%; in assay [6], 29.2%; in [10] it was 49.4%. Further, the results for the growth in assay [7], in assay [8] and in [9] were 59.2%, 43.4% and 64.2%, respectively.

As for `COc1ccc(C2NC3=C(CCCC3)C(C#N)(C#N)C2(C#N)C#N)cc1` (stereo unspecified), the growth in [1] is 65.9%; in assay [2] it was 79.9%; in assay [3], 88.6%; in assay [5], 107%; in assay [6] it was 104%; in [10] it was 101%. In addition, the growth in [7] was 75.4%; in assay [8], 91.8%; in [9], 106%.

These data come from PubChem BioAssay (NCI).
